In all, about 59,000 compounds went through this assay and about 6,200 (11%) were called active. Inconclusive results (about 9%) are left out. This is one part of a sample in which actives are shown more often than they occur. Rule as the data show it: active = max dye-equivalent concentration above about 10 nM; inconclusive = mostly about 1.1 nM to 9.6 nM; inactive = weaker than that. A structure can be active in one record and inactive in another.
Experiment: qHTS Assay for Spectroscopic Profiling in 4-MU Spectral Region
Settings: compound autofluorescence, 340/450 nm, 4-MU equivalents; hits give high values
Procedure, shortened: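 Intrinsic fluorescence at 340/450 nm (ex/em) was read after 15 min at room temperature in pH 8.0, 100 mM Tris. Each compound concentration expressed as 4-MU-equivalent concentration from a six-point 4-MU standard series on each plate.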
In the case of `CCN(CC)S(=O)(=O)c1cccc(C(=O)Nc2cc(C)nn2-c2nc(C)cc(C)n2)c1`, the max dye-equivalent concentration is reported as “inactive”.
With `Cc1ccc(C(c2nnnn2C(C)(C)C)N2CCc3ccccc3C2)cc1` (stereo unspecified) the max dye-equivalent concentration was “inactive”.
With `CC1CC(c2ccccc2)n2nc(NC(=O)c3cccs3)nc2N1` (stereo unspecified) the max dye-equivalent concentration was “inactive”.
With `COc1ccc(O)c(C(=O)c2cnc3onc(C(C)C)c3c2)c1` the max dye-equivalent concentration was “inactive”.
With `Cc1ccc(S(=O)(=O)N2CCN(C(=O)CCC(=O)NC3CCCc4ccccc43)CC2)cc1` (stereo unspecified) the max dye-equivalent concentration was “inactive”.
With `CC(C)CC(=O)N=C1SC2CS(=O)(=O)CC2N1CCc1ccccc1` (stereo unspecified) the max dye-equivalent concentration was “inactive”.
In the case of `CCCc1nc(-c2ccccc2O)n(-c2ccccc2)n1`, the max dye-equivalent concentration is reported as “inactive”.
For `CC1CCCN(C(=O)Cn2c(=O)oc3ccccc32)C1` (stereo unspecified), the max dye-equivalent concentration was “inactive”.
For `Cc1cc(C)nc(N2C(=O)CC(Cc3ccccc3)C2=O)n1` (stereo unspecified), the max dye-equivalent concentration was “inactive”.
For `O=c1[nH]nc(Cc2ccccn2)c2ccccc12`, the max dye-equivalent concentration was “inactive”.
For `O=C(CNS(=O)(=O)c1ccc(Br)s1)NCc1ccc2c(c1)OCO2`, the max dye-equivalent concentration was “inactive”.
With `c1ccc(CCn2nnnc2CN2CCN(C3CCCC3)CC2)cc1` the max dye-equivalent concentration was “inactive”.
For `O=C(CSC1=Nc2ccccc2C2=NC(c3ccccc3)C(=O)N12)NCC1CCCO1` (stereo unspecified), the max dye-equivalent concentration was 750 nM (active).
In the case of `CCc1cc(Br)ccc1NC(=O)C1CCCO1` (stereo unspecified), the max dye-equivalent concentration is reported as “inactive”.
In the case of `CCN(CC)C(=O)CSc1nnc(-c2cnccn2)n1-c1ccc(C)cc1`, the max dye-equivalent concentration is reported as “inactive”.
For `COc1ccc(CNC(=O)C2CCN(S(=O)(=O)N3CCOCC3)CC2)cc1`, the max dye-equivalent concentration was “inactive”.
For `O=C(c1cccs1)N1CCCC(c2nc(-c3ccc(F)cc3)no2)C1` (stereo unspecified), the max dye-equivalent concentration was “inactive”.
In the case of `C=CCNC(=O)CCCC(=O)NCC=C`, the max dye-equivalent concentration is reported as “inactive”.
In the case of `CCOc1cc(CO)ccc1OCC(=O)N1CCCCC1`, the max dye-equivalent concentration is reported as “inactive”.
For `CC[C@]1(O)CC2CN(CCc3c([nH]c4ccccc34)[C@@](C(=O)OC)(c3cc4c(cc3OC)N(C=O)[C@H]3[C@@](O)(C(=O)OC)[C@H](OC(C)=O)[C@]5(CC)C=CCN6CC[C@]43[C@@H]65)C2)C1` (stereo partly specified), the max dye-equivalent concentration was “inactive”.
For `CC(C)(C)c1cc(CN2CCN(CCC#N)CC2)cc(C(C)(C)C)c1O`, the max dye-equivalent concentration was “inactive”.
With `COc1ccc(OC)c(C(c2nnnn2C(C)(C)C)N2CCc3ccccc3C2)c1` (stereo unspecified) the max dye-equivalent concentration was “inactive”.
With `Clc1cccc(-c2nc3nc4ccccc4nc3n2Cc2ccco2)c1` the max dye-equivalent concentration was 110 nM (active).
For `Cc1noc(C)c1S(=O)(=O)Nc1ccc(C(=O)O)cc1`, the max dye-equivalent concentration was “inactive”.
In the case of `Cc1cnc(CNc2nc(-c3cccnc3)nc3ccccc23)cn1`, the max dye-equivalent concentration is reported as “inactive”.
With `CC(C)c1ccc(-c2nn[nH]n2)cc1` the max dye-equivalent concentration was “inactive”.
In the case of `CCCCC(CCC(=O)Nc1ccc(C(=O)OCC)cc1)C(=O)O` (stereo unspecified), the max dye-equivalent concentration is reported as “inactive”.
With `CCOC(=O)N1CCC(NC(=O)Cc2cn(C)c3ccccc23)CC1` the max dye-equivalent concentration was “inactive”.
In the case of `CCOc1ccc(NCCC(=O)c2ccc3c(c2)OCO3)cc1`, the max dye-equivalent concentration is reported as “inactive”.
In the case of `COc1ccc(OCCCC(=O)Nc2nnc(C3CCCO3)s2)cc1` (stereo unspecified), the max dye-equivalent concentration is reported as “inactive”.
For `CC(c1ccco1)N(C(=O)c1ccc(S(=O)(=O)N2CCCCC2)cc1)c1ccccn1` (stereo unspecified), the max dye-equivalent concentration was “inactive”.
In the case of `CCOc1ccccc1C(=O)NCc1ccco1`, the max dye-equivalent concentration is reported as “inactive”.
With `CCOc1cc(N2CCOCC2)c(OCC)cc1NC(=O)COc1cccc2cccnc12` the max dye-equivalent concentration was 16 nM (active).
For `O=c1c(-c2cccs2)nc2cnc(Oc3ccccc3)nc2n1-c1ccccc1`, the max dye-equivalent concentration was 18 nM (active).
In the case of `COc1ccc(C(=O)NC(=O)CSc2nnc(-c3ccco3)n2-c2ccccc2)cc1`, the max dye-equivalent concentration is reported as “inactive”.
For `CNCC[C@H](Oc1ccc(C(F)(F)F)cc1)c1ccccc1`, the max dye-equivalent concentration was 13 nM (active) and the outcome was “inactive”.
With `Cc1nc(NCCN)c(C#N)c2c1COC(C)(C)C2` the max dye-equivalent concentration was 13 nM (active).
In the case of `CCOC(=O)c1c(C)[nH]c(C(=O)COc2ccc3c(c2)OCO3)c1C`, the max dye-equivalent concentration is reported as “inactive”.
For `O=c1[nH]c(-c2ccccc2)c(-c2ccccc2)[nH]1`, the max dye-equivalent concentration was 18 nM (active).
In the case of `CCOP1(=O)C=C(C(C)(C)C)OC1c1ccc(F)cc1` (stereo unspecified), the max dye-equivalent concentration is reported as “inactive”.
In the case of `COc1cccc(Cn2c(=O)c(-c3cc(F)cc(F)c3)nc3cnc(OC)nc32)c1`, the max dye-equivalent concentration is reported as “inactive”.
For `CCOC(=O)c1cc2n(c1N)-c1ccccc1C2=O`, the max dye-equivalent concentration was “inactive”.
For `Cc1cc(C)nc(N2CCN(c3ncnc4c3oc3ccccc34)CC2)n1`, the max dye-equivalent concentration was “inactive”.
With `CCNS(=O)(=O)c1ccc(NC(=O)Nc2cccc(C(F)(F)F)c2)cc1` the max dye-equivalent concentration was “inactive”.
With `COc1ccc(CNc2ncncc2-c2ccccc2OC)c(OC)c1` the max dye-equivalent concentration was “inactive”.
With `COC(=O)COc1ccc2oc(=O)cc(C)c2c1` the max dye-equivalent concentration was 25 nM (active).
With `COc1ccccc1C(=O)n1nc(-c2ccccc2)nc1N` the max dye-equivalent concentration was “inactive”.
With `CCOC(=O)c1cc2occc2n1CC(=O)NC1CCC(C)CC1` (stereo unspecified) the max dye-equivalent concentration was “inactive”.
In the case of `COc1ccccc1-c1nc(NCCNC(C)=O)c2ccccc2n1`, the max dye-equivalent concentration is reported as “inactive”.
With `COc1ccc(C[C@H](N)C(=O)N[C@@H]2[C@H](O)[C@H](n3cnc4c(N(C)C)ncnc43)O[C@@H]2CO)cc1` the max dye-equivalent concentration was “inactive”.
For `Cc1cc(N2C(=O)c3ccc(C(=O)NCc4ccccc4)cc3C2=O)no1`, the max dye-equivalent concentration was “inactive”.
For `COc1cc(C(=O)Nc2oc(-c3ccccc3)c(-c3ccccc3)c2C#N)cc(OC)c1OC`, the max dye-equivalent concentration was 11 nM (active).
With `O=C(Nc1ccc(S(=O)(=O)N2CCCCC2)cc1)c1cnccn1` the max dye-equivalent concentration was “inactive”.
For `COc1ccc(NS(=O)(=O)c2ccc(NC(=O)C(C)(C(F)(F)F)C(F)(F)F)cc2)nn1`, the max dye-equivalent concentration was 20 nM (active).
With `COC(=O)c1ccc(N(CC(=O)NC2CCCC2)C(=O)CNC(=O)c2ccco2)cc1` the max dye-equivalent concentration was “inactive”.
With `COc1ccc(Cc2nnc(NC(=O)Cc3cccs3)s2)cc1` the max dye-equivalent concentration was “inactive”.
With `Cc1nc2c(c(=O)n1Cc1ccco1)c1nc3ccccc3nc1n2Cc1ccccc1` the max dye-equivalent concentration was 93 nM (active).
In the case of `CCOCC(=O)Nc1sc2c(c1C(=O)OCC)CCCC2`, the max dye-equivalent concentration is reported as “inactive”.
In the case of `CCOC(=O)C1(Cc2ccc(O)cc2)NC(c2ccccc2F)C2C(=O)N(C)C(=O)C21` (stereo unspecified), the max dye-equivalent concentration is reported as “inactive”.
In the case of `COc1cccc(OC)c1OCCN1CCN(C(=O)c2ccco2)CC1`, the max dye-equivalent concentration is reported as “inactive”.
For `Cc1occc1C(=O)Nc1cccc(Cn2cccn2)c1`, the max dye-equivalent concentration was “inactive”.
For `COc1ccc(OC)c(C2N(c3ccccn3)C(=O)C3CCCN32)c1` (stereo unspecified), the max dye-equivalent concentration was “inactive”.
With `CCc1c(C)c2c(C)[nH]nc2oc1=O` the max dye-equivalent concentration was “inactive”.
With `CCOc1ccccc1NC(=O)Nc1cc(OC)ccc1OC` the max dye-equivalent concentration was “inactive”.
With `CCCSc1nc2c(c(=O)[nH]c(=O)n2C)n1CCc1ccccc1` the max dye-equivalent concentration was “inactive”.
For `O=C(Nc1cccc2cccnc12)c1cccc(N2C(=O)CCC2=O)c1`, the max dye-equivalent concentration was “inactive”.
In the case of `CC(NC(=O)CSc1nc2c(cc1C#N)CN(C)CC2)c1ccccc1` (stereo unspecified), the max dye-equivalent concentration is reported as 22 nM (active).
In the case of `CCOC(=O)CCCNC(=O)CN1C(=O)NC(CCc2ccccc2)C1=O` (stereo unspecified), the max dye-equivalent concentration is reported as “inactive”.
For `COc1cc(-c2nn3c(-c4cccc(C)c4)nnc3s2)cc(OC)c1OC`, the max dye-equivalent concentration was 1900 nM (active).
For `COc1ccc2oc(=O)c(C(=O)N3CCN(c4ccccc4F)CC3)cc2c1`, the max dye-equivalent concentration was 39 nM (active).
